From PubChem
CHX counter = affects cycloheximide protein synthesis inhibition readout, counter-screen; cell reporter, cycloheximide protein synthesis inhibition counterscreen; max response, %; hit rate 12% among 300,000; AID 2314; in the data active = max response mostly above about 13%, no sharp cut-off; inactive = mostly below about 14%; note: read at 38.3 µM for the half of the compounds with a filed dose; 0% is about no effect
AMA1-RON2 inh = disrupts binding of P. falciparum AMA1 to RON2; AlphaScreen AMA1-biotinylated RON2 peptide binding; Potency, µM (highest dose often 58.2 µM), for the others: at the top dose activity change, negative = inhibition, usual class: inhibitors; hit rate 0.2% among 360,000;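 note: potency is the fitted concentration of half-maximal effect; 0% = vehicle wells and -100% = peptide control; nearly all actives have a fitted effect of over 45% in size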
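AMA1 (3D7) with his tag at 25 nM final met compounds first, then biotinylated RON2 peptide at 25 nM; detection used donor plus acceptor beads, 10 µg/mL apiece, read by AlphaScreen after 30 min at room temperature.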
Shiga inhibitor = inhibitors of Shiga toxin in Vero cells; Vero cells, Shiga toxin protein synthesis inhibition reporter; inhibition, % at 38.7 µM; hit rate 9.2% among 290,000; in the data active = inhibition mostly above about 28%, no sharp cut-off; inactive = mostly below about 43%; note: 0% is about no effect
Pf growth 48h = inhibits P. falciparum growth in the first generation, 48 h; AID 504832; Potency, µM (titrated, usually from 28.7 µM), inactives show at the highest dose activity change, negative = inhibition, actives largely listed as inhibitors; P. falciparum luciferase growth in erythrocytes, 48 h; hit rate 5.9% among 310,000; note: potency is the fitted concentration of half-maximal effect; % is set by controls: 0 for no effect and ±100 for the full control effect
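Erythrocytes infected with P. falciparum carrying an integrated firefly luciferase reporter (2% hematocrit, 0.1% parasitemia final) were exposed to compounds in RPMI 1640 with 0.5% Albumax at 37 C, 5% CO2. Growth inhibition was scored as reduced luminescence.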
Pf growth 96h = inhibits malaria parasite growth, 96 h | P. falciparum luciferase reporter growth, 96 h | Potency, µM (highest dose often 28.7 µM), for the others: at the top dose activity change, negative = inhibition, actives largely listed as inhibitors | hit rate 6.9% among 320,000 | AID 504834; note: potency is the fitted concentration of half-maximal effect; % is set by controls: 0 for no effect and ±100 for the full control effect
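Delayed-death screen, second-generation endpoint: infected erythrocytes, 2% hematocrit, 0.05% parasitemia final; 96 hours at 37 C, 5% CO2; luciferase detection reagent; luminescence decrease equals reduced growth.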
SARS PLpro yeast = blocks SARS-CoV papain-like protease in a yeast assay; S. cerevisiae expressing SARS-CoV PLpro, growth rescue; Potency, µM (doses to about 32.9 µM), without a hit: at the highest dose activity, positive = growth rescue, hits mostly activators; hit rate 0.19% among 330,000; calls by dose curve; note: potency is the fitted concentration of half-maximal effect; 0% is about no effect; nearly all actives have a fitted effect of over 55% in size
* = called active by the depositor; ? = inconclusive; / = not tested or not shown; [ ] = remark or other dose. A selection: hits, their analogues and other compounds. The true share with any hit is near 19%. Unless noted, calls come from the whole dose curve; as a rule, active = well fitted curve in the direction sought with a large enough effect; inconclusive = small, poorly fitted or top-dose-only effect, or another doubt; inactive = no such curve, though single readings can be large; an effect the other way counts as inactive or inconclusive.

SMILES | CHX counter | AMA1-RON2 inh | Shiga inhibitor | Pf growth 48h | Pf growth 96h | SARS PLpro yeast
COc1ccc(C[C@H]2CN3C(=NC[C@@H]3C(C)C)N2C[C@H](C)NC(=O)c2ccc(C)c(Br)c2)cc1 | 1 | -6% | -15 | ? | 2.9µM* | 0%
O=c1cc(-c2ccc(Cl)cc2)[nH]c2ccccc12 | 1 | 7% | 21 | 1.5µM* | 2.1µM* | -1%
Cc1cc(C(=O)Nc2ccncc2)c(C)o1 | / | -10% | / | / | / | /
CCCCCCn1c(/C=C/c2ccccc2)nc2ccccc21 | 47* | / | 101* | / | / | /
C[C@@H]1Cc2[nH][nH]c(=O)c2[C@H](c2ccc(Cl)cc2)O1 | / | 46% | / | / | / | /
O=C(NN=C1CCCC1)c1ccccc1OCc1ccc(Cl)cc1 | 23 | 12% | 54 | 9% | ? | -1%
COC(=O)CCC(=O)Nc1ccc(Br)cc1 | -3 | 2% | -6 | 12% | ? | -4%
Cc1ccc(C(=O)NCC(=O)OC(C)C(=O)Nc2ccc(N3CCOCC3)cc2)s1 (stereo not drawn) | 21 | 0% | 17 | 9% | 16% | 0%
Cn1ccnc1COc1ccc(/C=N/O)cc1 | -3 | 23% | / | 10% | 2% | 1%
CCCCn1nnnc1C(c1cc2ccccc2o1)N1CCN(c2cc(C)nc3ccccc23)CC1 (stereo not drawn) | / | -11% | / | / | / | /
O=C(CN1C(=O)CCC1=O)Nc1nc(-c2ccccn2)cs1 | -5 | 7% | -10 | / | ? | 14%
Cc1ccc(C(C(=O)NCC2CCCO2)N(C(=O)c2snc(C(N)=O)c2N)c2ccc3c(c2)OCCO3)cc1 (stereo not drawn) | -3 | ? | -4 | 10µM* | -4% | 0%
CCO[C@H]1OC(C(=O)N2CCN(Cc3ccccc3)CC2)=C[C@@H](C2CCCCC2)[C@@H]1CCCO | -3 | -14% | -16 | ? | 1.7µM* | 1%
C=CCn1c(SCC(=O)NCC2CCCO2)nc2scc(-c3ccc(OC)cc3)c2c1=O (stereo not drawn) | -4 | 2% | -9 | 13% | 5.2µM* | 0%
Cc1cc(C)c(OCCNCc2ccccc2)c(C)c1 | -3 | -1% | / | -16% | 6% | -2%
COc1ccc(CNC(=O)CN(C(=O)c2snc(C(N)=O)c2N)c2ccc(OC)c(OC)c2)cc1 | -6 | -4% | -5 | -18% | ? | 26%
Cc1[nH]c2ccccc2c1C(=O)C(=O)NCCc1ccc(S(N)(=O)=O)cc1 | -6 | -16% | -9 | -10% | -11% | 9%
CCC(C)NC(=O)CNC(=S)N(Cc1ccccc1)Cc1cccnc1 (stereo not drawn) | -4 | 2% | -9 | -4% | 0% | -8%
Cc1c(C(=O)Nc2ccccc2)cnn1-c1ccccc1 | / | -11% | / | / | / | /
CC(=O)c1ccc(N2CCN(S(=O)(=O)c3cc4[nH]c(=O)c(=O)[nH]c4cc3C)CC2)cc1 | 19* | 4% | 24* | 2.3µM* | -4% | /
Cc1ccc(NC(=O)c2ccc3snnc3c2)cc1C | 37* | 2% | 74* | 105% | ? | -1%
CCOC(=O)c1cn2nc(Oc3ccc(C(=O)OC)cc3)ccc2n1 | 1 | 22% | -1 | ? | -12% | 0%
O=S(=O)(NCc1cccnc1)c1ccccc1 | -4 | -3% | -11 | / | -6% | 4%
COc1ccc2c(c1)OC[C@H]1[C@H]2N2C(=O)CN(CCc3c[nH]c4ccccc34)C(=O)[C@@]2(C)[C@H]1c1ccccc1 | / | -5% | / | 12µM* | 4.7µM* | 2%
COc1ccc(CNc2ccc(C(=O)O)cc2)cc1 | 26* | 19% | 44* | 122% | / | 3%
SMILES | CHX counter | AMA1-RON2 inh | Shiga inhibitor | Pf growth 48h | Pf growth 96h | SARS PLpro yeast
O=C(Cn1nnc2ccccc2c1=O)NC1CCCc2ccccc21 (stereo not drawn) | -1 | 18% | -6 | 8% | 10µM* | 3%
C=CCNC(=S)Nc1ccc(C)cc1[N+](=O)[O-] | 15 | 1% | 26 | 20% | ? | -2%
OC(c1ccc(CN2CCCCC2)cc1)c1ncc(-c2ccccc2)[nH]1 (stereo not drawn) | / | 3% | / | / | / | /
Cc1ccnc(NC(=O)C23CC4CC(CC(C4)C2)C3)c1 | 12* | 12% | 27 | ? | 5% | -7%
Cc1ccc(N(CC(=O)N2CCOCC2)S(C)(=O)=O)cc1Cl | 2 | 12% | -10 | 4% | ? | -5%
COc1ccc(C(CCNCc2ccc(N(C)C)cc2)c2ccccc2)cc1 (stereo not drawn) | -9 | 20µM* | -11 | 15µM* | ? | 1%
N/C(=N\OC(=O)c1ccc(F)cc1)c1ccc(Br)cc1 | 33* | 2% | 70* | -62% | ? | -5%
COc1ccc(CCC(=O)OCC(=O)Nc2sccc2C(N)=O)cc1 | / | -10% | / | ? | 8% | 2%
COc1ccc(-c2c(C)nn3c(N4CCC(C(=O)NCCN(C)C)CC4)cc(C)nc23)cc1OC | -4 | -6% | -3 | 10µM* | 85% | 1%
CC(C)NC(=S)N/N=C/c1ccc(N2CCOCC2)cc1 | 12 | 50% | -7 | 19% | 55% | 6%
COC(=O)Cn1c2ccccc2c2nc3ccccc3nc21 | 8 | -3% | 25 | 12% | -15% | -8%
Cc1ccc(C)n1-c1nnc(N2CCC(C(=O)NCCCN3CCN(C)CC3)CC2)s1 | -4 | 8% | 2 | -4% | ? | 4%
Clc1ccc(OCCCc2nc(-c3cccnc3)no2)c(Cl)c1 | 14 | 32% | -13 | 6% | 9.3µM* | -27%
N=c1oc2cc(O)ccc2cc1C(=O)Nc1ccc(Br)cc1 | 29* | 4% | 41* | 46% | 0.74µM* | -25%
CCCCC(=O)N(C)c1c(C)nc2ccc(C(=O)N(C)CCN(C)C)cn12 | / | 23% | / | / | / | /
Cc1cccc(-n2c(C)c(C)c3c(N)ncnc32)c1 | 19* | -8% | 19 | ? | -5% | -1%
Cc1ccc(C)c(NC(=O)c2cc(-c3ccccc3O)n[nH]2)c1 | 29* | 64% | 59* | ? | ? | 0%
O=C(O)c1cccc(NC(=O)C2CCCO2)c1 (stereo not drawn) | 4 | 11% | 25 | / | 31% | -1%
Cc1cc(C)c(C)c(S(=O)(=O)NCCCn2ccnc2)c1C | -5 | -9% | / | ? | 6.6µM* | 1%
CCCCn1nc(CC(=O)NCCN(CC)CC)c2ccccc2c1=O | 1 | -1% | -14 | 13% | 27% | 0%
